Activity calls are given as the source filed them.
What was measured:
[1] = tested on: PRMT1 (protein arginine N-methyltransferase 1); test: small molecules binding arginine methyltransferase PRMT1 – biochemical, small-molecule microarray, 635 nm fluorescence, primary screen (AID 1088); details: higher = more signal;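 further: binding of Prmt1 protein to compounds spotted on small-molecule microarray slides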
[2] = growth effects on S. cerevisiae YJM789 – YJM789 clinical isolate, OD600, 24 h, basal, primary screen (AID 1089); details: higher = more signal, called active from +8 up or from −8 down;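 further: growth of clinical yeast isolate S. cerevisiae YJM 789 seeded 1000 cells per well; test concentration not given here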
[3] = S. pombe growth modifiers, basal conditions – strain 972, OD600, 24 h, no modulator, primary screen (AID 1090);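 further: basal condition with compound alone and no growth modifier present; test concentration not given here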; details: S. pombe 972 growth, higher = more signal, called active from +8 up or from −8 down
[4] = budding yeast growth modifiers under rapamycin – strain BY4716, OD600, 96 h, primary screen (AID 1091); further: test concentration not given here; details: S. cerevisiae BY4716 + rapamycin, higher = more signal, called active from +8 up or from −8 down
[5] = biological target: Torsin-1A-interacting protein 2 (Homo sapiens) (UniProt Q8NFQ8); test: small molecules binding lysate-expressed LULL1 – cell lysate, human LULL1 lysate, 635/667 nm fluorescence, primary screen (AID 1092); details: small-molecule microarray, hLULL1 lysate binding, 635 nm fluorescence; higher = more signal;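 further: probe is lysate of COS7 cells overexpressing human LULL1; score merges per-feature 667 nm fluorescence with signal-to-noise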
[6] = optical density change of DRC41 E. coli – strain DRC41, OD650, 24 h, E. coli filamentation project, primary screen (AID 1093);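 further: MC1000 strain lacking acrAB efflux and sulA so SOS filamentation is blocked; test concentration not given here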; details: E. coli DRC41 growth, higher = more signal, called active from +8 up or from −8 down
[7] = probe aLefty2 binding to arrayed compounds – biochemical, biotinylated probe, 635/667 nm fluorescence, primary screen (AID 1094); details: small-molecule microarray, higher = more signal;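 further: score merges spot fluorescence near 667 nm with spot signal-to-noise ratio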
[8] = tested on: Noggin (protein binding on small-molecule microarray); test: small molecules binding Noggin protein – biochemical, 635/667 nm fluorescence, primary screen (AID 1095); details: 635 nm fluorescence, higher = more signal;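 further: score merges 667 nm feature fluorescence with signal to noise over triplicate slides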
[9] = biological target: Neurogenic locus notch homolog protein 3 (Homo sapiens) (UniProt Q9UM47); test: small molecules binding NOTCH3 protein – biochemical, 635/667 nm fluorescence, primary screen (AID 1096); details: small-molecule microarray, 635 nm fluorescence, higher = more signal
[10] = probe aEGFR binding to arrayed compounds – biochemical, biotinylated probe, 635/667 nm fluorescence, primary screen (AID 1097); details: small-molecule microarray, higher = more signal;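 further: probe is a biotinylated anti-EGFR antibody binding compounds printed on slides; score combines fluorescence near 667 nm and signal to noise of each spot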
[11] = tested on: Plasmodium falciparum Sir2 (PF13_0152, Sir2A); test: Plasmodium falciparum Sir2A binding compounds – biochemical, small-molecule microarray, 635 nm fluorescence, primary screen (AID 1098); details: fluorescence 635 nm, higher = more signal;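 further: score merges spot fluorescence intensity with its signal-to-noise ratio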
[12] = probe aDKK1 binding to arrayed compounds – biochemical, biotinylated probe, 635/667 nm fluorescence, primary screen (AID 1099); details: small-molecule microarray, higher = more signal;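 further: score merges 667nm spot fluorescence with signal to noise across triplicate slides; reference of the scale not given here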
[13] = probe aCHRDL2 binding to arrayed compounds – biochemical, biotinylated probe, 635/667 nm fluorescence, primary screen (AID 1100); details: small-molecule microarray, higher = more signal
[14] = change in splice reporter luminescence, either direction, cell-based, HEK293, spliceosome inhibition project, primary screen (AID 1101); details: HEK293 splicing luciferase reporter, 24 h, higher = more signal, called active from +8 up or from −8 down;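 further: HEK293 cells carrying a splicing-competent luciferase reporter gene; test concentration not given here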
[15] = biological target: Fibroblast growth factor 10 (Homo sapiens) (UniProt O15520); test: compounds binding fibroblast growth factor 10 – biochemical, small-molecule microarray, 635 nm fluorescence, primary screen (AID 1102); details: FGF10 binding, fluorescence 635 nm, higher = more signal
[16] = tested on: glycogen synthase kinase-3 (GSK3A per assay name; protocol says GSK3B); test: compounds binding glycogen synthase kinase-3 – biochemical, small-molecule microarray, 635 nm fluorescence, GSK3A, primary screen (AID 1103); details: fluorescence 635 nm, higher = more signal; further: the record names both GSK3A and GSK3B
[17] = biological target: Epidermal growth factor receptor (Homo sapiens) (UniProt P00533); test: compounds binding epidermal growth factor receptor – biochemical, small-molecule microarray, 635 nm fluorescence, primary screen (AID 1104); details: EGFR binding, higher = more signal;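 further: score merges 667 nm emission intensity with spot signal to noise over triplicate slides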
[18] = biological target: Follistatin-related protein 3 (Homo sapiens) (UniProt O95633); test: compounds binding follistatin-related protein 3 – biochemical, small-molecule microarray, 635 nm fluorescence, primary screen (AID 1105); details: FSTL3 binding, higher = more signal;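 further: score merges emission near 667 nm and signal to noise per printed spot across three slides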
[19] = biological target: Dickkopf-related protein 1 (Homo sapiens) (UniProt O94907); test: small molecules binding DKK1 protein – biochemical, small-molecule microarray, 635 nm fluorescence scan, primary screen (AID 1106); details: higher = more signal;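 further: score merges emission near 667 nm with signal to noise over three replicate slides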
[20] = tested on: Inhibin beta A chain (activin A); test: small molecules binding activin A – biochemical, small-molecule microarray, 635 nm fluorescence scan, primary screen (AID 1107); details: INHBA, higher = more signal;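 further: mouse activin A protein probed at 4.33 µg/mL on printed slides; score merges bound-protein fluorescence near 667 nm with spot signal-to-noise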

Sequence of Torsin-1A-interacting protein 2 (Homo sapiens) (Q8NFQ8 whole entry, looked up): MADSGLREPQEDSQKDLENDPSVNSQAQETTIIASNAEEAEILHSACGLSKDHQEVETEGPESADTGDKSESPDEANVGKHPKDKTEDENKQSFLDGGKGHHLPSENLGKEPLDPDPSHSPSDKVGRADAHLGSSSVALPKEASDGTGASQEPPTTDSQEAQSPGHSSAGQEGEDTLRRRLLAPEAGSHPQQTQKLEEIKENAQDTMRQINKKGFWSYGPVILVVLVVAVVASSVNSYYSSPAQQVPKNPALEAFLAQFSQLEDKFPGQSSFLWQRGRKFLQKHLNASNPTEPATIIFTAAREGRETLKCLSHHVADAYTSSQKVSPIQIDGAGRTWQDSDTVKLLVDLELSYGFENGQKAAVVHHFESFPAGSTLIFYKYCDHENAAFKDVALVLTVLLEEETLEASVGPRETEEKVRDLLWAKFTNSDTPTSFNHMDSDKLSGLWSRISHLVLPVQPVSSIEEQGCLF
Sequence of Follistatin-related protein 3 (Homo sapiens) (O95633 whole entry, looked up): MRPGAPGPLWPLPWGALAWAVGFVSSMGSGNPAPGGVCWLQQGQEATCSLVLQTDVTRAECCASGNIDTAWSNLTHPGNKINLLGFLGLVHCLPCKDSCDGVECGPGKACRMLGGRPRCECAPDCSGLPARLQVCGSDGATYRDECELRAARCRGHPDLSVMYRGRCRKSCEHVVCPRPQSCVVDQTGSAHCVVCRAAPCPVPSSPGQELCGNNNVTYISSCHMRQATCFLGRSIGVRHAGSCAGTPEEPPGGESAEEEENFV
Sequence of Neurogenic locus notch homolog protein 3 (Homo sapiens) (Q9UM47 whole entry, looked up): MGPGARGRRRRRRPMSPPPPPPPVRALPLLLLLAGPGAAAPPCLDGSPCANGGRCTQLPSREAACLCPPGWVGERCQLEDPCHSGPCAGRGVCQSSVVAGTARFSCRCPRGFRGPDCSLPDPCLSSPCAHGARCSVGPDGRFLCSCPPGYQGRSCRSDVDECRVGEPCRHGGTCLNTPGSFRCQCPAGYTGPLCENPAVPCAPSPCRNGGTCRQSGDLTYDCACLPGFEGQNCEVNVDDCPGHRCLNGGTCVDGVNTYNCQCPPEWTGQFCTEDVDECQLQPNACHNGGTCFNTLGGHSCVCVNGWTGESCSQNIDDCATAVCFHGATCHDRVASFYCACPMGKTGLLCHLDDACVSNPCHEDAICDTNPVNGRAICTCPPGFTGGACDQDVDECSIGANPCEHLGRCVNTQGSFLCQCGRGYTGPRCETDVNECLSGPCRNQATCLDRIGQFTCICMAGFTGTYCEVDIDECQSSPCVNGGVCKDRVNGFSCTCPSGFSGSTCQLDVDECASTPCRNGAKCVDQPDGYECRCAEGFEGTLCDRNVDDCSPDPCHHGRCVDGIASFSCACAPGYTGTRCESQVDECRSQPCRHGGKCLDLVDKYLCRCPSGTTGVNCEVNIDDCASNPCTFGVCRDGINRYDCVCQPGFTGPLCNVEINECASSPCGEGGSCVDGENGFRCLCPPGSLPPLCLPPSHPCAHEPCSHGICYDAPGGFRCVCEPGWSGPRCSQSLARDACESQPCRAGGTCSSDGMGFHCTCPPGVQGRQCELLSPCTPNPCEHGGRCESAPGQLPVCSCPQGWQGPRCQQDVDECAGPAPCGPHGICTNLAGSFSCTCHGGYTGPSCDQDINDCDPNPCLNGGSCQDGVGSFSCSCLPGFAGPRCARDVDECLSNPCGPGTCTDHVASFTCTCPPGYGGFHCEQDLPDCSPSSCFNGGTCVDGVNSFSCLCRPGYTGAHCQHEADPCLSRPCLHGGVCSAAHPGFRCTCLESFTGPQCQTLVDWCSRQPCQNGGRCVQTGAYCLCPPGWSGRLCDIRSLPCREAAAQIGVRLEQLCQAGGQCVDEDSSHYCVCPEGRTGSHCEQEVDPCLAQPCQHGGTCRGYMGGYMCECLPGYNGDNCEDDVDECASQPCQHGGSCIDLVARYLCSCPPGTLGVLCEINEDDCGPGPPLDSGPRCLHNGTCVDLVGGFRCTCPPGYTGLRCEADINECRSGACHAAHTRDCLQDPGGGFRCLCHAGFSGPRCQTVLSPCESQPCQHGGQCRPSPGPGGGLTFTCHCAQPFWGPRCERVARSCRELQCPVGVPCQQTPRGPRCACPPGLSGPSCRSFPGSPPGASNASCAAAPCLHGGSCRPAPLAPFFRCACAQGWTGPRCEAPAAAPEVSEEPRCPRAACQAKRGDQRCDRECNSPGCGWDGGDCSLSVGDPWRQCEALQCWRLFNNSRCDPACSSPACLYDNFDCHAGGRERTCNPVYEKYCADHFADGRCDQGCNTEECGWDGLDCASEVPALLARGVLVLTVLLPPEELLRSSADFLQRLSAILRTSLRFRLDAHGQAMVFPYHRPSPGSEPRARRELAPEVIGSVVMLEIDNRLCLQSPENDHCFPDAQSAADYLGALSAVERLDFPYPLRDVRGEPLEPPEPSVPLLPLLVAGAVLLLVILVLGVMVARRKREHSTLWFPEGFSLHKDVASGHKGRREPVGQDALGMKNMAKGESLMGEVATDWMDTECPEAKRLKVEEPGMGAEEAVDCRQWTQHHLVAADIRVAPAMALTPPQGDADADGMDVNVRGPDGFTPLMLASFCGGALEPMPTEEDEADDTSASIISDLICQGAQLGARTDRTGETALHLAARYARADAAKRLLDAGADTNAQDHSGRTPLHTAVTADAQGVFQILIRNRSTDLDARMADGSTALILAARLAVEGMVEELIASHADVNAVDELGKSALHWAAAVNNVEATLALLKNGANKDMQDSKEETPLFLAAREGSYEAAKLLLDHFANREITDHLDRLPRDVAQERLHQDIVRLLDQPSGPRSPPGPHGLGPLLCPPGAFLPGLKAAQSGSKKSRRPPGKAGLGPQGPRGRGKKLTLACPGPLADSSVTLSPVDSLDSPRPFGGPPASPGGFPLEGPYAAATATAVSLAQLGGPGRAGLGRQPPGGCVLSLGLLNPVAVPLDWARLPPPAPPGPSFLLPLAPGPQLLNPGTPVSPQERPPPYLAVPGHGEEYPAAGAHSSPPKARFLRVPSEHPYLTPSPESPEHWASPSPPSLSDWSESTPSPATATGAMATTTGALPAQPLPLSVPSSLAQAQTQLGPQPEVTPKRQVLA
Sequence of Fibroblast growth factor 10 (Homo sapiens) (O15520 whole entry, looked up): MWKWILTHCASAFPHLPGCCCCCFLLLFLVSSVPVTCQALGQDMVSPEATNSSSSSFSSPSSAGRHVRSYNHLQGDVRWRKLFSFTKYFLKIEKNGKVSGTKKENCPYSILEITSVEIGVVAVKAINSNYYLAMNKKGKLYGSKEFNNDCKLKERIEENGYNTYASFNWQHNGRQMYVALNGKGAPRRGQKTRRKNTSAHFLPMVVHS
Sequence of Dickkopf-related protein 1 (Homo sapiens) (O94907 whole entry, looked up): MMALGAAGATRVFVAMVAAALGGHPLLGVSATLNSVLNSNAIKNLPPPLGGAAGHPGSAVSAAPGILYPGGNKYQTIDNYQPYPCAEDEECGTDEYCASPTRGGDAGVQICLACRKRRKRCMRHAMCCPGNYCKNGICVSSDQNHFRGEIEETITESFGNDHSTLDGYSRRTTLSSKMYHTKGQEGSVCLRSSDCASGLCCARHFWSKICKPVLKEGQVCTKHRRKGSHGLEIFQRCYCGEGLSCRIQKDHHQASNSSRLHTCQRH
Sequence of Epidermal growth factor receptor (Homo sapiens) (P00533 whole entry, looked up): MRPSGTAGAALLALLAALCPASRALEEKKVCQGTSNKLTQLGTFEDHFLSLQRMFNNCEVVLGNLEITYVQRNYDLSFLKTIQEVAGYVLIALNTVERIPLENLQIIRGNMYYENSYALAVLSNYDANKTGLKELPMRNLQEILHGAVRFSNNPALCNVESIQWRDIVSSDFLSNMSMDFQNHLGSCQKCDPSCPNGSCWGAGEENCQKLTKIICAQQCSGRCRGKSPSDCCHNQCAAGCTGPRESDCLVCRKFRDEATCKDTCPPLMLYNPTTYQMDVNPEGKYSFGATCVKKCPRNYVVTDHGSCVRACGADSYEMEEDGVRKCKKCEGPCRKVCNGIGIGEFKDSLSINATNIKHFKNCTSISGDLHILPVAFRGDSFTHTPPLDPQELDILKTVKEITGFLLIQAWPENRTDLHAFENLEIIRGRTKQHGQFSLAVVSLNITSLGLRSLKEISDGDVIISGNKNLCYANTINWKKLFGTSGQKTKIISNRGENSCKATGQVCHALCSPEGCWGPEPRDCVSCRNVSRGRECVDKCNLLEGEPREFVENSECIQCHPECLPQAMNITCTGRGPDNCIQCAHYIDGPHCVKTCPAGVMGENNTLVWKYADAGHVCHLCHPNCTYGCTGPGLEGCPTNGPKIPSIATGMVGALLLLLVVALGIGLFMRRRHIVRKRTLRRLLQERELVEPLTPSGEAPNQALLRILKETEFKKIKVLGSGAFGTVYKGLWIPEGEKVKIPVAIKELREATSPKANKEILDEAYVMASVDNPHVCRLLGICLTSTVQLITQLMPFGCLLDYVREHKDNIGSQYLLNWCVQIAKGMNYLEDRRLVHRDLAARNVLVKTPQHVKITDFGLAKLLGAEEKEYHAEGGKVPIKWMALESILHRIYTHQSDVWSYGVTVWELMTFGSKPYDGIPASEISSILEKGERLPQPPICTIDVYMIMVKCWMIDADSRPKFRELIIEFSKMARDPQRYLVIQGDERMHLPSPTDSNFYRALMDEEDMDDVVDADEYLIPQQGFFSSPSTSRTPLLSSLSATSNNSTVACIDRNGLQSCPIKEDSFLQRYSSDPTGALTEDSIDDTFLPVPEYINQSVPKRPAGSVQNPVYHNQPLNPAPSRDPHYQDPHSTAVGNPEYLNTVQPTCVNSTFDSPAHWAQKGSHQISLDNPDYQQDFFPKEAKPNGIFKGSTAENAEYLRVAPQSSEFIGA

SMILES | composite z-score [1] | z-score [2] | z-score [3] | z-score [4] | composite z-score [5] | z-score [6] | composite z-score [7] | composite z-score [8] | composite z-score [9] | composite z-score [10] | composite z-score [11] | composite z-score [12] | composite z-score [13] | z-score [14] | composite z-score [15] | composite z-score [16] | composite z-score [17] | composite z-score [18] | composite z-score [19] | composite z-score [20]
COc1cc(Cc2cc3c(c(-c4ccccc4)n2)[Si](C(C)C)(C(C)C)OC3)cc(OC)c1OC | -0.313 | 0.208 (inactive) | -0.949 (inactive) | -0.573 (inactive) | -0.501 | 1.22 (inactive) | -0.0991 | 0.331 | -0.108 | -0.0864 | -0.201 | -0.113 | 0.105 | -0.877 (inactive) | 0.607 | -0.0611 | 0.1 | 0.0088 | 0.17 | 1.23
COC(=O)[C@@]1(Cc2ccc(F)cc2)[C@H]2c3cc(C(=O)N(C)C)n(Cc4ccsc4Br)c3C[C@H]2CN1C(=O)c1ccccc1 | -0.291 | 0.232 (inactive) | 0.168 (inactive) | 1.37 (inactive) | 3.64 | -1.32 (inactive) | 1.38 | -0.322 | 1.08 | 1.06 | 1.3 | 2.31 | 1.36 | -3.81 (inactive) | 1.16 | 0.0579 | 1.51 | 0.369 | 0.0249 | 0.5
CCCCC(=C=CC[C@@H](O)c1ccc(OCCO)cc1)CCO | 0.571 | -0.026 (inactive) | -1.56 (inactive) | -1.06 (inactive) | 1.6 | 0.639 (inactive) | -0.135 | 0.424 | -0.0085 | -0.333 | 0.413 | -0.0198 | -0.305 | -0.755 (inactive) | 0.701 | -0.246 | -0.899 | -0.281 | -0.549 | 1.09
CCCCC(=C=CC[C@H](O)c1cccc(OCCO)c1)C[C@H](O)c1cc(Cl)cc(Cl)c1O | 1.53 | 0.59 (inactive) | -1.71 (inactive) | 0.102 (inactive) | 1.81 | 0.206 (inactive) | 0.206 | 0.999 | 0.883 | -0.112 | 1.28 | -0.152 | -0.214 | -0.109 (inactive) | 1.27 | 0.25 | -0.443 | 0.544 | 0.0244 | 0.295
COCCCNC(=O)[C@]1(Cc2ccccc2N=[N+]=[N-])N=C(c2ccc(OCCCO)cc2)O[C@@H]1c1ccccc1 | 1.46 | -1.51 (inactive) | -0.982 (inactive) | 2.48 (inactive) | 3.23 | 1.1 (inactive) | 0.692 | -0.0042 | 0.901 | 0.377 | 1.5 | 1.23 | 1.28 | 1.08 (inactive) | 0.612 | 1.25 | -0.137 | 0.597 | -0.425 | 0.97
COc1ccc(CCNC(=O)[C@@H]2c3ccccc3C(=O)N(Cc3cc(F)cc(C(F)(F)F)c3)[C@H]2c2ccc(CO)cc2)cc1 | 1.54 | -0.0253 (inactive) | -0.131 (inactive) | 0.142 (inactive) | 2.21 | 1.02 (inactive) | 0.159 | 0.415 | 0.195 | 0.179 | 0.181 | 1.89 | 0.877 | -0.267 (inactive) | 0.12 | 0.765 | 0.321 | 1.1 | 0.157 | 1.08
CC(C)(C)OC(=O)CC[C@@]1(C(N)=O)N=C(c2ccc(OCCCO)cc2)O[C@@H]1c1ccccc1CN=[N+]=[N-] | -0.319 | 0.689 (inactive) | -0.477 (inactive) | -0.132 (inactive) | 2.86 | 0.035 (inactive) | 0.669 | 0.324 | 0.851 | 0.756 | 0.469 | 1.42 | 1.08 | -0.169 (inactive) | 1.48 | 1.1 | 0.0813 | 0.211 | -0.105 | 0.854
CC(C)c1ccc(NN2C(C(O)c3ccccc3)C=CC3C(=O)N(c4ccccc4)C(=O)C32)cc1 (stereo not given) | 0.787 | 1.54 (inactive) | -0.0469 (inactive) | 0.209 (inactive) | 2.88 | -0.213 (inactive) | 0.142 | -0.621 | 1.11 | 0.198 | 1.26 | 1.25 | 0.98 | -0.648 (inactive) | 0.715 | 0.522 | -0.144 | 0.634 | -0.624 | 0.546
COCCOC(=O)N1C(=O)[C@@]2(c3cc(C#CCC(C(=O)OC)C(=O)OC)ccc31)[C@H](C(N)=O)[C@H]1C(=O)O[C@H](c3ccccc3)[C@H](c3ccccc3)N1[C@@H]2c1ccccc1OCCO | 1.55 | -2.36 (inactive) | -1.12 (inactive) | 2.65 (inactive) | 1.89 | 0.533 (inactive) | -0.204 | 1.56 | 1.06 | -0.0661 | 0.997 | -0.202 | -0.129 | -1.32 (inactive) | 1.37 | 1.31 | 0.958 | 1.09 | 0.47 | 0.486
CN1C(=O)C2C(C1=O)C1C=C(CCCO)C2C(C2CC2)N1C (stereo not given) | 0.74 | -1.39 (inactive) | -0.339 (inactive) | -0.517 (inactive) | 2.52 | -0.797 (inactive) | -0.0812 | -0.21 | -0.312 | -0.0922 | 0.264 | 0.0917 | 0.38 | -0.89 (inactive) | -0.158 | -0.83 | 0.0501 | -0.694 | -0.741 | 0.411
